A selection: hits, their analogues and other compounds. The true share with any hit is near 0.87%.
FEN1 inhibitor – qHTS Assay for the Inhibitors of Human Flap endonuclease 1 (FEN1) | P39748 | Recombinant FEN1 flap cleavage, fluorescence, 15 min | Potency, µM (doses to about 114 µM), without a hit: at the highest dose activity change, negative = inhibition, actives largely listed as inhibitors | actives 0.35% (n = 390,000); further: on the % scale 0 is the no-effect control and ±100 the full control effect; nearly all actives have a fitted effect of over 65% in size
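FEN1 at 10 nM, compound pretreatment for 15 min (room temperature), 50 nM final substrate to initiate; endpoint reads at 0 and 15 min; DMSO-only plates used as vehicle background.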
WRN helicase inh-1 – qHTS for Inhibitors of WRN Helicase | Bifunctional 3'-5' exonuclease/ATP-dependent helicase WRN (Homo sapiens), Q14191 | WRN helicase unwinding, fluorescent forked duplex, kinetic | Potency, µM (doses to about 114 µM), for inactives: top-dose activity change, negative = inhibition, usual class: inhibitors | actives 0.46% (n = 360,000) | AID 651768, 2012; further: on the % scale 0 is the no-effect control and ±100 the full control effect; nearly all actives have a fitted effect of over 55% in size
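Fluorescence dequenching readout, ex 525 nm/em 598 nm, kinetic mode: forked duplex DNA (100 nM final) with adjacent fluorophore and quencher unwound by WRN (20 nM final) with 2 mM ATP. Compound preincubation 15 min, room temperature.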
APEX1 inh – qHTS Assay for Inhibitors of the Human Apurinic/apyrimidinic Endonuclease 1 (APE1) | DNA repair nuclease/redox regulator APEX1 (Homo sapiens), P27695 | recombinant APE1, TAMRA/BHQ-2 abasic DNA cleavage fluorescence | Potency, µM (doses to about 65.8 µM), without a hit: at the highest dose activity change, negative = inhibition, actives largely listed as inhibitors | actives 0.35% (n = 350,000);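 further: plate controls were vehicle for no effect and reference inhibitor for full effect; nearly all actives have a fitted effect of over 55% in size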
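APE1 at 0.75 nM preincubated 15 min at room temperature with compound. Reaction then started with 50 nM double-stranded THF-abasic substrate labelled with TAMRA/BHQ-2, and 525/598 nm fluorescence read kinetically. Activity taken as third-minus-first read difference, normalized to DMSO and NSC13755 controls.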
BLM helicase inh-1 – qHTS Assay for Inhibitors of Bloom's syndrome helicase (BLM); recombinant BLM DNA unwinding, fluorescence dequenching; Potency, µM (series often up to 56.1 µM), for the others: at the highest dose activity change, negative = inhibition, usual class: inhibitors; actives 0.2% (n = 350,000); AID 2528, 2010;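 further: plate controls were vehicle for no effect and no enzyme for full effect; nearly all actives have a fitted effect of over 35% in size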
RECQ1 helicase – qHTS Assay for Inhibitors of RecQ-Like Dna Helicase 1 (RECQ1). ATP-dependent DNA helicase Q1 (Homo sapiens), P46063. actives 0.54% (n = 240,000). Potency, µM (top dose mostly 57.3 µM), for inactives: at the top dose activity, negative = inhibition, usual class: inhibitors. RECQ1 DNA unwinding, red fluorescence kinetic read. AID 2549, 2010;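 further: plate controls were vehicle for no effect and no enzyme for full effect; nearly all actives have a fitted effect of over 30% in size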
Target sequence (P46063 whole entry, looked up): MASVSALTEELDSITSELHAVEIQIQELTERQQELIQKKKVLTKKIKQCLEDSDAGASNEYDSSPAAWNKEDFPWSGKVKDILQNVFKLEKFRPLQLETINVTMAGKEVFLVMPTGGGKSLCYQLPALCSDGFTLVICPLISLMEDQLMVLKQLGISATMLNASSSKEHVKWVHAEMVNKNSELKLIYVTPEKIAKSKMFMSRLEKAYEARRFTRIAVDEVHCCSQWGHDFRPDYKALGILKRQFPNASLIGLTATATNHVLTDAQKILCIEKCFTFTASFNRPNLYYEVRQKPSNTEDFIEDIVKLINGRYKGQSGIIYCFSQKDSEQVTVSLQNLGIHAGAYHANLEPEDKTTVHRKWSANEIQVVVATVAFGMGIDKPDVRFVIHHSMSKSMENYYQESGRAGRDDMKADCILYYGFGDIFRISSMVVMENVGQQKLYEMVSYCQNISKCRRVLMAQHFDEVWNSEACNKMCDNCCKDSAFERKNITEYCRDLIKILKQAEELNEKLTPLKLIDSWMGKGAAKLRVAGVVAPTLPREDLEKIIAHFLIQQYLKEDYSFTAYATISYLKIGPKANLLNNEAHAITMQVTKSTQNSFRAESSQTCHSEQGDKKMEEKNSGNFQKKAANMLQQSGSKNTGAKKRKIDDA
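50 nM RECQ1T1 preincubated 15 min with compound in Tris pH 8.0 buffer with MgCl2, DTT, Tween-20 and 2.5 ug/ml poly(dI-dC); started with 200 nM TAMRA/BHQ-2 forked duplex and 2 mM ATP. Unwinding read as fluorescence (525/598 nm), two reads 2 h apart.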
WRN helicase inh-2 – qHTS for Inhibitors of WRN Helicase: Confirmatory Assay for Cherry-picked Compounds; shares compounds with WRN helicase inh-1; WRN helicase DNA unwinding, fluorescence kinetic; Potency, µM (top dose mostly 57.1 µM), for inactives: at the highest dose activity, negative = inhibition, hits mostly inhibitors; actives 63% (n = 610); AID 720497, 2013; further: nearly all actives have a fitted effect of over 65% in size
TO displacement – qHTS for Inhibitors of WRN Helicase: Thiazole Orange DNA Binding Counterscreen. shares compounds with WRN helicase inh-1. thiazole orange DNA binding displacement, fluorescence. Potency, µM (top dose mostly 57.1 µM), without a hit: top-dose activity change, negative = inhibition, actives largely listed as inhibitors. actives 10% (n = 610);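 further: drop in dye fluorescence marks compound binding to DNA; on the % scale 0 is the no-effect control and ±100 the full control effect; nearly all actives have a fitted effect of over 60% in size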
BLM helicase inh-2 – qHTS for Inhibitors of WRN Helicase: BLM Helicase Counterscreen for WRN Inhibitors. shares compounds with WRN helicase inh-1. Recombinant BLM helicase DNA unwinding, red fluorescence. Potency, µM (top dose mostly 57.1 µM), for the others: top-dose activity change, negative = inhibition, usual class: inhibitors. actives 60% (n = 610). AID 720503, 2013; further: nearly all actives have a fitted effect of over 60% in size
Starred values were filed as active, the others as inactive; u = inconclusive; x = not tested or not shown; [ ] = dose if it differs, or a comment. The call rests on the fitted dose curve; in most records, active means well fitted curve in the direction sought with a large enough effect; inconclusive means small, poorly fitted or top-dose-only effect, or another doubt; inactive means no such curve, though single readings can be large; an effect the other way counts as inactive or inconclusive. Potency means the concentration at half of the fitted maximal effect.

SMILES	FEN1 inhibitor	WRN helicase inh-1	APEX1 inh	BLM helicase inh-1	RECQ1 helicase	WRN helicase inh-2	TO displacement	BLM helicase inh-2
Cc1ccc(OCCOc2cccc(C=C3C(=O)NC(=O)NC3=O)c2)c(C)c1	u	35µM*	41%	-6%	x	u	-23%	27µM*
CCC(C)N1C(=O)/C(=C\c2cnc(N(C)C)nc2)C(=O)NC1=S (stereo unspecified)	-1%	50µM*	1%	-5%	-14%	-6%	7%	-18%
O=C1NC(=O)C(=Cc2c(Cl)cccc2Cl)C(=O)N1	2%	35µM*	x	x	x	0%	-3%	-4%
ClC(Cl)c1ccccc1	x	x	2%	x	6%	x	x	x
O=C1NC(=O)C(=Cc2cccc(OCCOc3ccccc3)c2)C(=O)N1	-27%	-23%	9%	-1%	x	x	x	x
CN1C(=O)C(=Cc2ccccc2OCc2ccc(Cl)cc2)C(=O)N(C)C1=O	-1%	-24%[57.1 µM]	1%	-1%	-2%	x	x	x
ClCCN(CCCl)c1ccc(C=Nc2ccc(/C=C/c3ccncc3)cc2)cc1	-7%	x	x	x	x	x	x	x

High-throughput results: PubChem BioAssay, National Center for Advancing Translational Sciences (NCATS)
